According to PubChem BioAssay AID1619 (SRMLSC, 2009):
In all, about 220,000 compounds went through this assay and about 830 (0.38%) were called active.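 Rule for the calls: active = compound inhibiting the enzyme by more than half at any dose during confirmatory dose-response retesting; inconclusive = strong single-dose inhibitors picked by rank but not retested; inactive = the rest.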 Not all results are given here. Potency and affinity values are given separately.

target: Leucine aminopeptidase (Plasmodium falciparum (isolate 3D7)) (UniProt Q8IL11); experiment: P. falciparum M17LAP inhibitors, primary screen, biochemical, fluorogenic H-Leu-NHMec substrate, 1536-well (AID 1619); conditions: recombinant M17LAP, H-Leu-NHMec fluorogenic kinetic assay; at 30 µM; hits give high values;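 note: plate controls were full reaction with DMSO carrier for no effect and no enzyme background for full effect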
Sequence (Q8IL11 whole entry, looked up): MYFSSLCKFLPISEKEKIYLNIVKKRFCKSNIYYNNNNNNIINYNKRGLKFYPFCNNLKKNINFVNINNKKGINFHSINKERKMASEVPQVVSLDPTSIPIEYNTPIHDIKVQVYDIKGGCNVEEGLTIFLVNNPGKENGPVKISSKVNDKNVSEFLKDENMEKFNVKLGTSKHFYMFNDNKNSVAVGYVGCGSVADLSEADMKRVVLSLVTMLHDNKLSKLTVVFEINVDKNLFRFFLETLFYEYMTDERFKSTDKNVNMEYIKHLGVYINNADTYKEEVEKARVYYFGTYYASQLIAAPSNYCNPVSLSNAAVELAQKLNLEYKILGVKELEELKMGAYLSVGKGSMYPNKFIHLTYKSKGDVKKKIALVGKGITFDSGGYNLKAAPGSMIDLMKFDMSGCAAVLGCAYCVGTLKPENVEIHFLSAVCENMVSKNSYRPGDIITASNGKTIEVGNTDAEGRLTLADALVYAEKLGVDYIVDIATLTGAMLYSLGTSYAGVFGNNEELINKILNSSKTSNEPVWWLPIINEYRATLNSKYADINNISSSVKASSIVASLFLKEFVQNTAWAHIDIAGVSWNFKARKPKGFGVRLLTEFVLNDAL

inhibition, inactive:
CCOc1ccc(Nc2cc(=O)oc3ccccc23)cc1 4.7%
Cc1cccc(N2CCN(S(=O)(=O)c3ccc4c(c3)CCN4C(=O)CCC(=O)O)CC2C)c1 (centres undefined) -2.93%
CCN(CC)C(=O)CSc1nnnn1-c1ccc(F)c(Cl)c1 -1.03%
CNC(=S)Nc1ccc(C)cc1 3.68%
Cc1ccc(NC(N)=S)cc1 18.7%
O=C(CN1C(=O)C2C3C=CC(C3)C2C1=O)Nc1ccc2nccnc2c1 (centres undefined) 1.82%
Cc1cc(C=C2C(=O)c3ccccc3C2=O)c(C)n1-c1ccc(C(=O)O)cc1 18.3%
Cc1cc(C=C2C(=O)c3ccccc3C2=O)c(C)n1-c1ccccc1 -3.81%
Cn1c(=O)cc(OCCCC(=O)NCCC2=CCCCC2)c2ccccc21 -10.7%
C=CCn1cccc(C(=O)Nc2ccc(OC)cc2OC)c1=O 21.4%
COC(=O)COc1cccc2c(=O)n(CC(=O)N3CCC(C)CC3)ccc12 -7.98%
CCOC(=O)COc1cccc2c(=O)n(CC(=O)N3CCC(C)CC3)ccc12 3.95%
COc1cccc2c(=O)n(CC(=O)N3CCCCC3)ccc12 33.4%
COC(=O)COc1cccc2c(=O)n(CC(=O)N3CCCCC3)ccc12 12.9%
COc1ccccc1/C=C(\NC(=O)c1ccc(OC)c(OC)c1)C(=O)Nc1cccc([N+](=O)[O-])c1 -33.9%
Cc1ccc(-c2cc(C(=O)NCc3ccco3)no2)cc1 -5.12%
COc1cc(SC)ccc1C(=O)NCCN1CCOCC1 -0.03%
O=C(c1cccc(NS(=O)(=O)c2cccc(F)c2)c1)N1CCN(c2ccccc2)CC1 -9.4%
Cn1c(SCC(=O)Nc2ccc(N3CCOCC3)cc2)nnc1-c1ccccc1 -0.5%
COc1ccc(/C=N/N=C2\SC(CC(=O)O)C(=O)N2c2ccccc2)cc1 (centres undefined) 33.9%
COc1ccc(/C=N\N=C2/SC(CC(=O)O)C(=O)N2c2ccc(O)cc2)cc1 (centres undefined) 45.6%
Cc1ccc2cc(C)c3nnc(SCC(=O)N4CCCc5ccccc54)n3c2c1C 1.13%
Cc1cc(C(=O)CN2C(=O)NC3(CCCc4ccccc43)C2=O)c(C)n1Cc1ccccc1 (centres undefined) 7.63%
CCOc1ccccc1NC(=O)NC1(C(=O)N2CCN3CCCC3C2)CCCCC1 (centres undefined) 20.5%
CCn1c(SCC(=O)c2ccc(C)cc2)nnc1-c1ccncc1 3.05%
CCn1c(SCC(=O)O)nnc1-c1ccccc1 -5.68%
Cn1cnnc1SCC(=O)c1ccc(O)c(O)c1 38.8%
Cc1cc(SCC(=O)c2ccc(O)c(O)c2)nc2ccccc12 36.2%
CCn1c(SCC(=O)c2ccccc2)nnc1-c1cccnc1 14.5%
CCn1c(SCC(=O)OC)nnc1-c1ccc(C)cc1 3.28%
O=C(CSc1nc2ccccc2n1CCc1ccccc1)c1ccc(O)c(O)c1 -0.72%
Cc1cc(SCC(=O)c2ccc(O)c(O)c2)n2nc(C)c(-c3ccccc3)c2n1 16.1%
Cc1ccc2cc(CN(CC3CCCO3)S(=O)(=O)c3cccc4nsnc34)c(=O)[nH]c2c1 (centres undefined) -1.29%
O=C(COC(=O)c1ccc[nH]c1=O)NCC1CCCO1 (centres undefined) -1.42%
Cc1ccc(S(=O)(=O)N2CCN(CC(=O)NC3CCCc4ccccc43)CC2)c(C)c1 (centres undefined) 5.05%
CC(NC(=O)C(C)N1C(=O)C2C3CC(C(Br)C3Br)C2C1=O)c1ccccc1 (centres undefined) 10.6%
C=CCOC(=O)C1=C(C)Nc2ncnn2C1c1cc(Br)ccc1F (centres undefined) -2.3%
Cc1ccc(CSc2nnc(SCC(=O)N/N=C/C=C/c3ccccc3[N+](=O)[O-])s2)cc1 5.78%
S=c1[nH]nc(-c2ccccn2)n1/N=C/c1ccco1 0.92%
CCOc1ccc(C(=O)CN2CCN(S(=O)(=O)c3ccc(Br)cc3)CC2)cc1 41.1%
CCOc1ccc(C(=O)CN2CCN(S(=O)(=O)c3ccc(F)cc3)CC2)cc1 26.6%
CC(C)[C@H](NS(=O)(=O)c1ccc2c(c1)OCCO2)C(=O)OCC(=O)Nc1ccccc1Cl 9.34%
CC(=O)Nc1ccc(NS(=O)(=O)c2cc([N+](=O)[O-])ccc2C)cc1 1.99%
Cc1ccc(C)c(NC(=O)c2ccccc2NS(=O)(=O)c2cc([N+](=O)[O-])ccc2C)c1 31.8%
CCN(CC)CCN(C(=O)c1ccc2c(c1)CCCC2)c1nc2ccc(F)cc2s1 -4.78%
c1ccc(CCNc2nc(-c3ccncc3)nc3ccccc23)cc1 11.8%
CCOC(=O)c1c(-c2ccccc2)csc1NC(=O)C1CCCO1 (centres undefined) 17.1%
COC(=O)c1c(-c2ccccc2)csc1NC(=O)c1ccco1 4.09%
CCc1ccc(-c2csc(NC(=O)C3CCCO3)c2C(=O)OC(C)C)cc1 (centres undefined) 57.8%
CCOC(=O)c1c(-c2ccc(OC)c(OC)c2)csc1NC(=O)C1CCCO1 (centres undefined) -3.98%
COC(=O)c1sccc1NC(=O)C1CC=CCC1C(=O)O (centres undefined) 36.4%
COC(=O)c1c(-c2cccc(C)c2)csc1NC(=O)C1CCCO1 (centres undefined) -0.44%
CC(C)OC(=O)c1c(-c2ccc(C(C)C)cc2)csc1NC(=O)C1CCCO1 (centres undefined) 16.2%
Cc1ccsc1C(=O)NNC(=O)C1CC=CCC1C(=O)O (centres undefined) 28%
COc1ccc(NC(=O)C2=C(C)NC(=O)NC2c2cccs2)c(OC)c1 (centres undefined) 2.25%
COc1ccc(OCC(=O)OC2CCCN(C)C2)cc1 (centres undefined) 3.48%
Cc1c(-c2ccc(Cl)cc2)oc(=O)c2c(N)n(-c3ccccc3)nc12 -7.58%
CCN(c1ccccc1)S(=O)(=O)c1cc(C(=O)OC(C)C(=O)Nc2ccc3c(c2)OCCO3)ccc1C (centres undefined) -0.98%
Cn1c(SCC(=O)NCCN2C(=O)CSC2=O)nnc1-c1ccccc1 -14.5%
Cc1cc(C)c(-c2c(O)c3cnn(-c4ccccc4)c3[nH]c2=O)c(C)c1 13.5%
Cc1ccc(CC(=O)N2CCOCC2)cc1 0.85%
Cc1ccc2ccccc2[n+]1CCCS(=O)(=O)[O-] 7.83%
COC(=O)c1c(-c2ccccc2)csc1NC(=O)C1CC=CCC1C(=O)O (centres undefined) 6.75%
COC(=O)c1c(-c2ccc(C)cc2)csc1NC(=S)NC(=O)c1ccc(F)cc1 -17.5%
CCOC(=O)c1c(-c2ccc(F)cc2)csc1NC(=O)C1CC=CCC1C(=O)O (centres undefined) 3.77%
CCOC(=O)c1c(-c2cccc([N+](=O)[O-])c2)csc1NC(=O)C1CCCCC1 -7.16%
CCOC(=O)c1c(-c2cccc([N+](=O)[O-])c2)csc1NC(=O)C1CC1 -5.68%
CCOC(=O)c1c(-c2ccc(C)cc2)csc1NC(=O)C1CCCO1 (centres undefined) -4.23%
Cc1nn(-c2ccccc2)c(N)c1C(O)(CSc1nccn1C)C(F)(F)F (centres undefined) -3.48%
CCC(CC)c1nnc(NC(=O)C2=NNC(=O)CC2)s1 -4.73%
COc1ccc(-c2cc(=O)n(-c3ccc([N+](=O)[O-])cc3)[nH]2)cc1 2.52%
Nn1cnc2sc3c(c2c1=O)CCC3 0.94%
CCC(=O)Nc1ccc2c(c1)C(=O)c1ccccc1C2=O -6.31%
COC(=O)N1[C@H](C)C=C[C@]1(Cc1ccccc1)C(=O)O 2.77%
CCOC(=O)c1ccc(Cl)c(NC(=O)c2ccc(-c3ccccc3)cc2)c1 -7.72%
COc1ccc(N2C(=O)/C(=C/c3ccc([N+](=O)[O-])cc3)C=C2c2ccccc2)cc1 -15.3%
COc1ccccc1Nc1nc(-c2c(C)nc3ncccn23)cs1 11.3%
COc1ccc(C2C(C#N)=C(N)OC3=C2C(=O)CC(C)(C)C3)cc1 (centres undefined) 7%
CCN=c1scc(C)n1/N=C/c1ccsc1 12.2%
CN=c1scc(C)n1/N=C/c1ccc(O)c(O)c1O 59%
CCCCN(CC)CCCNC(=O)c1cc2c(=O)n(C)c3ccccc3c2n1C -2.09%
COc1ccc(/C=C2/SC(=S)N(CCC(=O)O)C2=O)cc1 38.8%
O=C(O)CCN1C(=O)/C(=C\c2ccncc2)SC1=S 12.4%
COc1ccc(C(=O)CCC(=O)O)cc1 2.45%
C/C(=C1/SC(=S)N(CCC(=O)O)C1=O)c1ccc(O)cc1 52.2%
C=CCNC(=O)CCCc1ccccc1 11.4%
CC1CCCCN1C(=O)Cn1cnc2c1c(=O)n(C)c(=O)n2C (centres undefined) 0.19%
Cc1cc(-c2ccccc2)nc(Oc2cccc(C(F)(F)F)c2)c1S(C)(=O)=O -2.06%
COc1cccc(-n2nc3c(=S)[nH]nc(C)c3c2C)c1 -3.52%
O=C(O)COCC(=O)Nc1cc(C(F)(F)F)cc(C(F)(F)F)c1 -0.47%
COc1ccccc1NS(=O)(=O)c1ccc(NC(=O)c2ccncc2)cc1 -5.68%
COc1ccc(-c2cc(=O)c3c(O)c(OC)c(O)cc3o2)cc1 -3.88%
Cc1ccccc1-c1cc(=O)c2c(O)cccc2o1 -7.05%
COc1ccc(C2=NOC(C(=O)Nc3cc(C)on3)C2)cc1 (centres undefined) -16.7%
